According to PubChem BioAssay (Tox21):
Unmarked numbers belong to inactive results. Calls of active or inactive are those of the source. Calls follow the shape of the full dose curve.

Target: Muscarinic acetylcholine receptor M1 (Homo sapiens) (UniProt P11229)
Assay: Cholinergic receptor muscarinic 1 (CHRM1) small molecule agonists, cell-based qHTS assay (AID 1963589); also: nearly all actives have a fitted effect of over 35% in size
Conditions: CHRM1-CHO cells, agonist mode, calcium flux fluorescence; series mostly up to 76.8 µM; activation: at the top concentration
Method in brief: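 Agonist-mode qHTS in CHO cells stably carrying human muscarinic M1. Intracellular calcium is tracked by fluorescence every second after compound transfer; each compound runs at 15 concentrations in three independent runs.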
% is scaled to controls: 0 for no effect and ±100 for the full control effect.

Muscarinic acetylcholine receptor M1 (Homo sapiens), sequence (P11229 whole entry, looked up): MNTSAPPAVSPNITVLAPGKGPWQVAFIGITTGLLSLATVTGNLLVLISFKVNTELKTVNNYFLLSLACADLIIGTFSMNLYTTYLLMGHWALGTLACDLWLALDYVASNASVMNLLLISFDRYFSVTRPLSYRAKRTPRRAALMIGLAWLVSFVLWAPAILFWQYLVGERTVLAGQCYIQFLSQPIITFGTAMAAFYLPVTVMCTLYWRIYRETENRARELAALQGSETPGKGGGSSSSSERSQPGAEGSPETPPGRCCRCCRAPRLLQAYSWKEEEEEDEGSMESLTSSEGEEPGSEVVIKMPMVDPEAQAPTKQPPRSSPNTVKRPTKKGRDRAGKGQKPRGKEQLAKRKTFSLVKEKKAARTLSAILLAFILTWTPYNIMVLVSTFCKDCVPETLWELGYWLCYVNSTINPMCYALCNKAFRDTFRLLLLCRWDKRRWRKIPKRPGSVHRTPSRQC

Compound | activation | Potency
COc1ccc(C(=O)/C(Br)=C\C(=O)O)cc1 | -0.609% | –
COc1ccc(-c2cc(=S)ss2)cc1 | 10.1% [at 35.3 µM] | –
O=C(CCCCCCC(=O)Nc1ccccc1)NO | -0.839% [at 35.3 µM] | –
c1cc(CN2CCCCC2)cc(OCCCNc2nc3ccccc3s2)c1 | 0.696% [at 35.3 µM] | –
O=c1[nH]c2ccccc2n1CCCN1CCN(C(c2ccccc2)c2ccccc2)CC1 | 14.1% [at 35.3 µM] | –
Cc1ccc(O)c(C(C)(C)C)c1 | – | inactive
COc1cc(Nc2c(C#N)cnc3cc(OCCCN4CCN(C)CC4)c(OC)cc23)c(Cl)cc1Cl | -0.209% [at 35.3 µM] | –
N[C@@H](C(=O)N[C@@H]1C(=O)N2C(C(=O)O)=C(Cl)CS[C@H]12)c1ccccc1 | -0.906% [at 6.97 µM] | –
CCCC(=O)O[C@]1(C(=O)CCl)[C@@H](C)C[C@H]2[C@@H]3CCC4=CC(=O)C=C[C@]4(C)[C@@]3(F)C(=O)C[C@@]21C | -0.516% [at 35.3 µM] | –
Cc1cccc(O)c1N | -0.314% | –
CCN(CC)c1ccc(C(=C2C=CC(=[N+](CC)CC)C=C2)c2cc(S(=O)(=O)O)ccc2S(=O)(=O)[O-])cc1 | 2.42% [at 35.3 µM] | –
Cc1cc(O)c2c(c1)C(=O)c1cc(O)cc(O)c1C2=O | – | inactive
O=C1Cc2cc(CCN3CCN(c4nsc5ccccc45)CC3)c(Cl)cc2N1 | -0.801% [at 35.3 µM] | –
O=c1cc(-c2ccc(O)cc2)oc2cc(O)cc(O)c12 | – | inactive
CCCCCCCC/C=C/CCCCCCCC1=NCCN1CCO | -0.545% | –
CC1=NN(c2cc(Cl)c(S(=O)(=O)O)cc2Cl)C(=O)C1N=Nc1ccc(S(=O)(=O)O)cc1 (stereo unspecified) | -0.229% | –
CN(C)CC/C=C1\c2ccccc2Sc2ccc(Cl)cc21 | 1.37% [at 35.3 µM] | –
C(=C(c1ccccc1)c1ccccc1)c1ccccc1 | 1.27% | –

Compound | activation | Potency
NC(=O)C1(N2CCCCC2)CCN(CCCN2c3ccccc3CCc3ccc(Cl)cc32)CC1 | 11.6% [at 35.3 µM] | –
O=C1c2ccccc2C(=O)c2c(O)c(O)cc(O)c21 | 3.99% | –
CN1CCCC(CC2c3ccccc3Sc3ccccc32)C1 (stereo unspecified) | 1.87% [at 35.3 µM] | –
CCOc1ccc2nc3cc(N)ccc3c(N)c2c1 | -0.285% [at 35.3 µM] | –
CC1=NN(c2ccc(S(=O)(=O)O)cc2)C(=O)C1N=Nc1ccccc1 (stereo unspecified) | -1.59% | –
Nc1ccc(N)c2c1C(=O)c1ccccc1C2=O | 0.227% | –
CNCC[C@@H](Oc1ccccc1C)c1ccccc1 | 0.85% [at 35.3 µM] | –
COc1cc([N+](=O)[O-])ccc1N | 0.071% | –
Cc1c(C(=O)NN2CCCCC2)nn(-c2ccc(Cl)cc2Cl)c1-c1ccc(Cl)cc1 | -0.0541% [at 35.3 µM] | –
CC(C)C(OC(=O)c1ccccc1)C(C)(C)COC(=O)c1ccccc1 (stereo unspecified) | -0.409% | –
CN(C)C(=O)NC1(c2ccccc2)CCN(CCC[C@]2(c3ccc(Cl)c(Cl)c3)CCCN(C(=O)c3ccccc3)C2)CC1 | 0.44% [at 15.8 µM] | –
Clc1ccc(Cn2c(CN3CCCC3)nc3ccccc32)cc1 | 1.17% [at 35.3 µM] | –
O=C1CCCCCN1SSN1CCCCCC1=O | -0.249% | –
CC(COc1ccc(C(C)(C)C)cc1)OS(=O)OCCCl (stereo unspecified) | -1.01% | –
c1ccc(-c2ccc(C(c3ccccc3)n3ccnc3)cc2)cc1 (stereo unspecified) | 0.937% [at 35.3 µM] | –
Cc1onc(-c2c(Cl)cccc2Cl)c1C(=O)N[C@@H]1C(=O)N2[C@@H]1SC(C)(C)[C@@H]2C(=O)O | -0.273% [at 35.3 µM] | –
Cc1ccc(N/N=c2\c(=O)cc/c(=N\Nc3ccc(S(=O)(=O)O)cc3)c2=O)c(C)c1 | -0.157% | –
CCCCC(CC)CN1CN(CC(CC)CCCC)CC(C)(N)C1 (stereo unspecified) | -0.0339% [at 35.3 µM] | –
